Laboratory results: the supplement of paper PMC10849652
About 7,900 targets were measured; listed, in parts, are those with a hit and a random draw of the rest. About 0.6% of all pairs of compound and target were hits.

Compound: C1=CC=C(C=C1)[C@H](COC2=CC3=C(C=C2)NC(=O)N3)NC(=O)C4=CC=CN(C4=O)CC5=CC(=C(C=C5)F)F
Test: log2 fold change, soluble protein after heating vs DMSO (PISA); higher = thermal stabilisation; K562 cells, 10 uM, 30 min; active = over 0.2 and 3.5 SD of the protein, either way, in both replicates (recomputed)
Summary of the method: (§1)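 Soluble protein was defined as the supernatant after 21,000xg for 90 min. It came from K562 cells at 2×10^6 cells/mL given 10 μM compound for 30 min, heated in aliquots for 3 min across 48°C-58°C, pooled, and extracted in PBS with 0.5% NP-40 at 4°C, and was quantified by TMTpro 16plex LC-MS/MS with equalised channel sums. Thermal stability against control samples, from duplicates, is reported as log2 fold change.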

Sequence of UniProt Q8N2G8 (Q8N2G8 whole entry, looked up): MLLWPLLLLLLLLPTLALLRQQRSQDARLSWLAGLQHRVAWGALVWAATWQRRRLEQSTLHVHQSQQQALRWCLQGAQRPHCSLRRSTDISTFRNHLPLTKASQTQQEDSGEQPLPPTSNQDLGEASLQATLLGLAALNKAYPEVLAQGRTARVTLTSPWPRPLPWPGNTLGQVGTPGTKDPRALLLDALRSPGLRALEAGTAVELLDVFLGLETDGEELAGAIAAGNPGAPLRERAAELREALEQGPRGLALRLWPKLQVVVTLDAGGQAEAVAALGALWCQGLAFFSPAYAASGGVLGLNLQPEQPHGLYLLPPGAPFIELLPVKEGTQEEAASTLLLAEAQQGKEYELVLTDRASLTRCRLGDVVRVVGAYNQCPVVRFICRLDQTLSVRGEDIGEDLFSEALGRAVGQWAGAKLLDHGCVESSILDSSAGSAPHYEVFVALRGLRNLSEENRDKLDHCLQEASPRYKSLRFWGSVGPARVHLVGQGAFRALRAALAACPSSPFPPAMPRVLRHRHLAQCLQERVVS
Sequence of UniProt P07686 (P07686 whole entry, looked up): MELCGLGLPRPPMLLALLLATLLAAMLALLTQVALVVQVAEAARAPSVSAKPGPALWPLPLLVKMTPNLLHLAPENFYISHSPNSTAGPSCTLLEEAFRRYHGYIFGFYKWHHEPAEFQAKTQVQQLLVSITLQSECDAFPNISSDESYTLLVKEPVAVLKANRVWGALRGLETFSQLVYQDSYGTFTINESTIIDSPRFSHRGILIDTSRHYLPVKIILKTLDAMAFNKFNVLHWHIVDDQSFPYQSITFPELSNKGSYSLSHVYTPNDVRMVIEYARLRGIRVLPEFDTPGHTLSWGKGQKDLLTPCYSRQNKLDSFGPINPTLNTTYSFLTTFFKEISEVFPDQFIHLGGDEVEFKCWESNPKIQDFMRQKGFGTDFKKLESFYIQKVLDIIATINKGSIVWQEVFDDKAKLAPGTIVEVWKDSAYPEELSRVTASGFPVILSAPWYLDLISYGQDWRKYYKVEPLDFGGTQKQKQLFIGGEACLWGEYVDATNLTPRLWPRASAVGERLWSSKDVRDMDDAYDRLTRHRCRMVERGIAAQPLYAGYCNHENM
Sequence of UniProt Q9UJY4 (Q9UJY4 whole entry, looked up): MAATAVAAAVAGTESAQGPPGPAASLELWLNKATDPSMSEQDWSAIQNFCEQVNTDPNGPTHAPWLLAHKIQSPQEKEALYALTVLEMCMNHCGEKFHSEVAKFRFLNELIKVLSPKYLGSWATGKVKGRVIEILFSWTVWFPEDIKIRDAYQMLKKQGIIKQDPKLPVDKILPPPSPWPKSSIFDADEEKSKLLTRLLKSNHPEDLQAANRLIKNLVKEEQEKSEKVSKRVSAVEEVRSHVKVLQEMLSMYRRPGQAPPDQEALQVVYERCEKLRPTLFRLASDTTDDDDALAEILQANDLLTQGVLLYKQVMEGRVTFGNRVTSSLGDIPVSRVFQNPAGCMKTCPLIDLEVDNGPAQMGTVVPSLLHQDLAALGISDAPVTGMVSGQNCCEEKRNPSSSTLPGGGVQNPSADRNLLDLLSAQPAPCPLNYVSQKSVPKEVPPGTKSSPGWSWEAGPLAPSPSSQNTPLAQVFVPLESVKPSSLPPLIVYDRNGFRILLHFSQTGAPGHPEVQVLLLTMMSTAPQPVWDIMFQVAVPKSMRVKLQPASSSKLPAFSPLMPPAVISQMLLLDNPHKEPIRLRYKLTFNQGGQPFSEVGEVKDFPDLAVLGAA
Sequence of UniProt P14324 (P14324 whole entry, looked up): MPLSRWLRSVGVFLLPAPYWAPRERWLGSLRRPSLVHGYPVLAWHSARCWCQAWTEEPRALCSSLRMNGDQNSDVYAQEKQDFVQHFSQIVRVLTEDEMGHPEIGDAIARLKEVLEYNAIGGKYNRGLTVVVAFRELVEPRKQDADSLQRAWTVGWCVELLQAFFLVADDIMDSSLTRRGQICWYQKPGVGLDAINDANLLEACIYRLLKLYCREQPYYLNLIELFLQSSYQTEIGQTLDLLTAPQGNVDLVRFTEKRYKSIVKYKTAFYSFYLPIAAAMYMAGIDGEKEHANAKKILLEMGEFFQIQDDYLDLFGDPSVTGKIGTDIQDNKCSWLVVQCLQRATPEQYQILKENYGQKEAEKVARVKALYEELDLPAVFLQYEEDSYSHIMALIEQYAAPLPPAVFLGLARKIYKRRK
Sequence of UniProt Q92538 (Q92538 whole entry, looked up): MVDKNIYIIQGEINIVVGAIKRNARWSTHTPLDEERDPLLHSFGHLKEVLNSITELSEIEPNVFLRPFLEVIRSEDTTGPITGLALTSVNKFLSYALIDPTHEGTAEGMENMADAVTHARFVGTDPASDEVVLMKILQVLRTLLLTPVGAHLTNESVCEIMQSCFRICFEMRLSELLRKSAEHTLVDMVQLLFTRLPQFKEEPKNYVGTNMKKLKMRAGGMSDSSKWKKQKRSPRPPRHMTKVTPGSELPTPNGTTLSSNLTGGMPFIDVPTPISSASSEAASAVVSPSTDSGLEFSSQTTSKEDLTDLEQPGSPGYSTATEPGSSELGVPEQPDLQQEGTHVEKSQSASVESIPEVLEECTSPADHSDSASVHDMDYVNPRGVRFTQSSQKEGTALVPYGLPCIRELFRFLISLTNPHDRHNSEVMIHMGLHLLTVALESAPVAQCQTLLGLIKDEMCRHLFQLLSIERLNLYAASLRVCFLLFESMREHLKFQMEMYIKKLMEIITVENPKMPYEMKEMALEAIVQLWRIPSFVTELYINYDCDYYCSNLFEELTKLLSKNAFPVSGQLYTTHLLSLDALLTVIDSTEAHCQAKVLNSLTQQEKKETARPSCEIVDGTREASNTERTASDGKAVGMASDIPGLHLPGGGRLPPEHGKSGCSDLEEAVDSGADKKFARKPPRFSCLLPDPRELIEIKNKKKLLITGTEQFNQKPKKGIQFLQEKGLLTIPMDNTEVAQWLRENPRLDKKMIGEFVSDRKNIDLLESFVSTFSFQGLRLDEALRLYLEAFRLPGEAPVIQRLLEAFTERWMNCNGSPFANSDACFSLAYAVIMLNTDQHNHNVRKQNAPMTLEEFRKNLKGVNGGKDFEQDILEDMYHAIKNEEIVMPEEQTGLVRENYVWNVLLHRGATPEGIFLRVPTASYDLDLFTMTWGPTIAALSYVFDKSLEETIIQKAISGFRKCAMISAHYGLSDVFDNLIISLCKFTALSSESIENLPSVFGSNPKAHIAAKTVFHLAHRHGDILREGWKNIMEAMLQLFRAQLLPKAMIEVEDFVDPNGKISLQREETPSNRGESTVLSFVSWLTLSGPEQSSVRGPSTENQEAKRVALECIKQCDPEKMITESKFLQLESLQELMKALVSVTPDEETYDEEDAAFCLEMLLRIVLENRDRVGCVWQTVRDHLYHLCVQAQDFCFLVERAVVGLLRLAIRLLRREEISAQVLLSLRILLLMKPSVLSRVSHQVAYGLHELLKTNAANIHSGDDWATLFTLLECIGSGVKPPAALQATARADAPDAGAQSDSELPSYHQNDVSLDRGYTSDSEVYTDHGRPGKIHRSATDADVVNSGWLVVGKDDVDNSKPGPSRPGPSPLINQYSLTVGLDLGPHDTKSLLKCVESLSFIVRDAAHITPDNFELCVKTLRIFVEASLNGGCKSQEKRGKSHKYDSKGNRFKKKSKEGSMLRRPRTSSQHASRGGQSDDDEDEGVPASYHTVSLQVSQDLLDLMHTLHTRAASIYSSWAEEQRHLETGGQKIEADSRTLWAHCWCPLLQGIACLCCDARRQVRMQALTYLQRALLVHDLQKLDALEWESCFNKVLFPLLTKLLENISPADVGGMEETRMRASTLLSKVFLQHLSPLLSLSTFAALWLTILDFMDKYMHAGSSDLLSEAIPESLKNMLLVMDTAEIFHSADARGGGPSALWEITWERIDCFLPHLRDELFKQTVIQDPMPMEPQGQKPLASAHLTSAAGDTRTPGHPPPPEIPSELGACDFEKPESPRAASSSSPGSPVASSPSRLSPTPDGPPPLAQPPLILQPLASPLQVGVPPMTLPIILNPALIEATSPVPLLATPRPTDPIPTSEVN
Sequence of UniProt Q1KMD3 (Q1KMD3 whole entry, looked up): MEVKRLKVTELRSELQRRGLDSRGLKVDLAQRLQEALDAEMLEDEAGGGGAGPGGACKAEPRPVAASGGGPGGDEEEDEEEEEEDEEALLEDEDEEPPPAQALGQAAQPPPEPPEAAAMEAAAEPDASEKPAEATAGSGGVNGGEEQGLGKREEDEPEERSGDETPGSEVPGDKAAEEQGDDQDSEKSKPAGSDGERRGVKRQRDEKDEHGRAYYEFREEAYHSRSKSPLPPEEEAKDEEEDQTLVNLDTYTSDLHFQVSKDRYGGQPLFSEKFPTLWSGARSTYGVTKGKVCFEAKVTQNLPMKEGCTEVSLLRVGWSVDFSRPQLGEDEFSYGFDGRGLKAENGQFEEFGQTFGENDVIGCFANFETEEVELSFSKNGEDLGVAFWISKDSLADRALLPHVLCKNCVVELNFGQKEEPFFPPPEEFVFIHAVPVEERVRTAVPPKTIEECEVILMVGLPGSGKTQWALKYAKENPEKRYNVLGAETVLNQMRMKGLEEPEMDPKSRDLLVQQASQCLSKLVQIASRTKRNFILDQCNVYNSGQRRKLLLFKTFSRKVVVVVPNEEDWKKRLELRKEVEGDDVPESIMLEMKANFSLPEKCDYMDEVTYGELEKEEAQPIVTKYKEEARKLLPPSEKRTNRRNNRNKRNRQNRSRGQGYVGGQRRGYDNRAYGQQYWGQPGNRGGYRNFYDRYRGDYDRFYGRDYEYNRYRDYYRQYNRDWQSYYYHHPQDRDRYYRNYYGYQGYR
Sequence of UniProt P22087 (P22087 whole entry, looked up): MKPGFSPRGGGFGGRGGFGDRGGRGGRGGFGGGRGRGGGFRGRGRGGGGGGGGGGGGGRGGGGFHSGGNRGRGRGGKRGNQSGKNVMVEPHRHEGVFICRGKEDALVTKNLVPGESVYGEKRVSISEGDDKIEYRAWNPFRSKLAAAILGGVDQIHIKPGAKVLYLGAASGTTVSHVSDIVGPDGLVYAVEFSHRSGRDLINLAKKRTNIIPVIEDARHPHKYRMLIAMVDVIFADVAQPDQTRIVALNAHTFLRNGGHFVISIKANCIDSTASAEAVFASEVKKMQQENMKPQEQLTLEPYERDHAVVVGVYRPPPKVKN

Target	log2 fold change
GLUD2 (UniProt P49448)	0.026 (inactive)
HIC2 (UniProt Q96JB3)	0.163 (inactive)
GBA2 (UniProt Q9HCG7)	0.099 (inactive)
GNAS (UniProt Q5JWF2)	0.016 (inactive)
FARS2 (UniProt O95363)	-0.021 (inactive)
HSPA2 (UniProt P54652)	0.003 (inactive)
GLIPR2 (UniProt Q9H4G4)	-0.092 (inactive)
FDPS (UniProt P14324)	-0.328 (inactive)
FIBP (UniProt O43427)	0.091 (inactive)
GLRX3 (UniProt O76003)	0.04 (inactive)
GALC (UniProt P54803)	0.046 (inactive)
GEMIN6 (UniProt Q8WXD5)	0.027 (inactive)
HNRNPUL2 (UniProt Q1KMD3)	0.054 (inactive)
HPCAL1 (UniProt P37235)	0.007 (inactive)
HEXB (UniProt P07686)	0.028 (inactive)
HNRNPC isoform 2 (UniProt P07910)	0.102 (inactive)
GHDC (UniProt Q8N2G8)	0.061 (inactive)

Target	log2 fold change
FERMT3 (UniProt Q86UX7)	-0.026 (inactive)
IFRD2 isoform 2 (UniProt Q12894)	-0.013 (inactive)
GTF2A2 (UniProt P52657)	0.003 (inactive)
GNL3 (UniProt Q9BVP2)	0.101 (inactive)
FBXO6 (UniProt Q9NRD1)	0.013 (inactive)
HBZ, A0A494C057	-0.047 (inactive)
HDDC2 (UniProt Q7Z4H3)	0.009 (inactive)
GBF1 (UniProt Q92538)	-0.078 (inactive)
HIST2H2BF isoform 2 (UniProt Q5QNW6)	0.148 (inactive)
FUNDC1 (UniProt Q8IVP5)	0.052 (inactive)
FANCI (UniProt Q9NVI1)	-0.071 (inactive)
GIGYF2 (UniProt Q6Y7W6)	-0.006 (inactive)
FBL (UniProt P22087)	0.095 (inactive)
GGA2 (UniProt Q9UJY4)	-0.023 (inactive)
HDAC1 (UniProt Q13547)	0.004 (inactive)
HNRNPUL1 (UniProt Q9BUJ2)	-0.021 (inactive)
FDFT1 (UniProt P37268)	-0.064 (inactive)

Compound: CC1=C(SC2=C1C(=N[C@H](C3=NN=C(N32)C)CC(=O)N)C4=CC=C(C=C4)Cl)C
Test: as above
Summary of the method: as §1

Target	log2 fold change
GLUD2 (UniProt P49448)	0.061 (inactive)
HIC2 (UniProt Q96JB3)	-0.053 (inactive)
GBA2 (UniProt Q9HCG7)	0.012 (inactive)
GNAS (UniProt Q5JWF2)	-0.008 (inactive)
FARS2 (UniProt O95363)	0.022 (inactive)
GLIPR2 (UniProt Q9H4G4)	-0.091 (inactive)
FDPS (UniProt P14324)	0.063 (inactive)
FIBP (UniProt O43427)	0.152 (inactive)
GLRX3 (UniProt O76003)	0.072 (inactive)
GALC (UniProt P54803)	0.055 (inactive)
GEMIN6 (UniProt Q8WXD5)	-0.111 (inactive)
HNRNPUL2 (UniProt Q1KMD3)	-0.05 (inactive)
HPCAL1 (UniProt P37235)	-0.011 (inactive)
HEXB (UniProt P07686)	0.005 (inactive)
HNRNPC isoform 2 (UniProt P07910)	-0.441 (inactive)
GHDC (UniProt Q8N2G8)	0.016 (inactive)

Target	log2 fold change
FERMT3 (UniProt Q86UX7)	0.066 (inactive)
IFRD2 isoform 2 (UniProt Q12894)	-0.091 (inactive)
GTF2A2 (UniProt P52657)	0.057 (inactive)
GNL3 (UniProt Q9BVP2)	0.112 (inactive)
FBXO6 (UniProt Q9NRD1)	0.087 (inactive)
HDDC2 (UniProt Q7Z4H3)	0.057 (inactive)
GBF1 (UniProt Q92538)	0.036 (inactive)
HIST2H2BF isoform 2 (UniProt Q5QNW6)	-0.273 (inactive)
FANCI (UniProt Q9NVI1)	0.028 (inactive)
GIGYF2 (UniProt Q6Y7W6)	0.057 (inactive)
FBL (UniProt P22087)	-0.267 (inactive)
GGA2 (UniProt Q9UJY4)	0.014 (inactive)
HDAC1 (UniProt Q13547)	0 (inactive)
HNRNPUL1 (UniProt Q9BUJ2)	-0.028 (inactive)
FDFT1 (UniProt P37268)	0.319 (active)

Compound: CC1=C2C(=CC=C1)N=C(N(C2=O)C3=CC=CC=C3C)CN4C=NC5=C(N=CN=C54)N
Test: as above
Summary of the method: as §1

Target	log2 fold change
GLUD2 (UniProt P49448)	-0.029 (inactive)
HIC2 (UniProt Q96JB3)	-0.048 (inactive)
GBA2 (UniProt Q9HCG7)	0.017 (inactive)
GNAS (UniProt Q5JWF2)	0.045 (inactive)
FARS2 (UniProt O95363)	0.006 (inactive)
GLIPR2 (UniProt Q9H4G4)	-0.009 (inactive)
FDPS (UniProt P14324)	0.143 (inactive)
FIBP (UniProt O43427)	0.042 (inactive)
GLRX3 (UniProt O76003)	0.072 (inactive)
GALC (UniProt P54803)	0.055 (inactive)
GEMIN6 (UniProt Q8WXD5)	-0.053 (inactive)
HNRNPUL2 (UniProt Q1KMD3)	-0.041 (inactive)
HPCAL1 (UniProt P37235)	0.047 (inactive)
HEXB (UniProt P07686)	0.064 (inactive)
HNRNPC isoform 2 (UniProt P07910)	-0.171 (inactive)
GHDC (UniProt Q8N2G8)	0.022 (inactive)

Target	log2 fold change
FERMT3 (UniProt Q86UX7)	0.053 (inactive)
IFRD2 isoform 2 (UniProt Q12894)	-0.055 (inactive)
GTF2A2 (UniProt P52657)	0.092 (inactive)
GNL3 (UniProt Q9BVP2)	0.164 (inactive)
FBXO6 (UniProt Q9NRD1)	0.041 (inactive)
HDDC2 (UniProt Q7Z4H3)	-0.012 (inactive)
GBF1 (UniProt Q92538)	0.072 (inactive)
HIST2H2BF isoform 2 (UniProt Q5QNW6)	-0.29 (inactive)
FANCI (UniProt Q9NVI1)	0.109 (inactive)
GIGYF2 (UniProt Q6Y7W6)	0.057 (inactive)
FBL (UniProt P22087)	-0.126 (inactive)
GGA2 (UniProt Q9UJY4)	-0.035 (inactive)
HDAC1 (UniProt Q13547)	-0.004 (inactive)
HNRNPUL1 (UniProt Q9BUJ2)	0.024 (inactive)
FDFT1 (UniProt P37268)	0.089 (inactive)
